Giardia FBPA inh: inhibitors of Giardia lamblia fructose-1,6-bisphosphate aldolase; purified Giardia FBPA; A8B2U2; hit rate 0.71% among 290,000; Potency, µM (titrated, usually from 59.6 µM), without a hit: at the top dose activity, negative = inhibition, usual class: inhibitors; note: potency is the fitted concentration of half-maximal effect; nearly all actives have a fitted effect of over 55% in size
Target sequence (A8B2U2 whole entry, looked up): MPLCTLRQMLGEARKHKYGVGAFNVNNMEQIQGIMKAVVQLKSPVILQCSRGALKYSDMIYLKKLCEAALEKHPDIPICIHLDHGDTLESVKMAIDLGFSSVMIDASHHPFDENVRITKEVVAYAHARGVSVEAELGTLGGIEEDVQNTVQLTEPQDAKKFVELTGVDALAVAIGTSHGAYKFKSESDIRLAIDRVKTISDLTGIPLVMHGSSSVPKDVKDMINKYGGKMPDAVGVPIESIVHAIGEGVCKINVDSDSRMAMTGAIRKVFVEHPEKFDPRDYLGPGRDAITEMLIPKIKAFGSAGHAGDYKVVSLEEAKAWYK
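Giardia FBPA (40 nM reagent) was preincubated 10 min at RT with compound (up to 57.5 uM final), then substrate plus GAPDH/TPI/NAD/arsenate coupling system with diaphorase/resazurin was added; resorufin fluorescence (525/598 nm) was read after 20 min.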
VACV Venus inh: inhibitors of vaccinia virus (Venus reporter) | Vaccinia virus Venus reporter expression, fluorescence | Potency, µM (titrated, usually from 36.5 µM), without a hit: top-dose activity change, negative = inhibition, actives largely listed as inhibitors | hit rate 0.46% among 330,000 | AID 720580; calls by dose curve; tested in A549 cells; note: potency is the fitted concentration of half-maximal effect; nearly all actives have a fitted effect of over 30% in size
FMDV antiviral: foot and mouth disease virus antiviral activity. FMDV antiviral cell-based qHTS. Potency, µM (top dose mostly 57.9 µM), for the others: top-dose activity change, negative = inhibition, most hits filed as inhibitors. hit rate 1.2% among 410,000. AID 1159524; calls by dose curve; tested in HEK293T cells; note: read-out not given here; potency is the fitted concentration of half-maximal effect; nearly all actives have a fitted effect of over 45% in size
HCV inh: blocks hepatitis C virus; Huh7.5.1 HCVcc-Cre infection, luciferase reporter, 44 h; Potency, µM (highest dose often 41.8 µM), for the others: at the highest dose activity change, negative = inhibition, usual class: inhibitors; hit rate 3.4% among 340,000; note: potency is the fitted concentration of half-maximal effect
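1,000 cells/well; 4 h culture; + compound; + HCVcc-Cre (~0.5 moi); 44 h; luciferase substrate, RT 15 min; read 15 sec.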
HCMV antiviral: human cytomegalovirus inhibition; HFF cells, HCMV-luciferase reporter, 72 h; hits give low values; activity change, negative = inhibition, % at 57.5 µM; hit rate 4.5% among 410,000; AID 1259415; in the data active = activity change below about -60%; inconclusive = no clear call, values can overlap the other calls; inactive = above about -39%
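Screen run at 2 compound doses on HFFs infected with reporter HCMV, MOI 1 PFU/cell. Luciferase activity from cell lysates at 72 h post infection gave inhibition relative to buffer-only and Salinomycin wells.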
VACV mCherry inh: vaccinia inhibition (mCherry reporter). Vaccinia virus mCherry reporter infection, fluorescence. hit rate 0.63% among 310,000. Potency, µM (series often up to 36.5 µM), for the others: at the top dose activity change, negative = inhibition, most hits filed as inhibitors; calls by dose curve; tested in A549 cells; note: potency is the fitted concentration of half-maximal effect; nearly all actives have a fitted effect of over 35% in size
* = called active by the depositor; i = inactive; ? = inconclusive; · = not tested or not shown; ! = a repeat was not active; [ ] = dose if it differs, or a comment. A selection: hits, their analogues and other compounds. The true share with any hit is near 7.5%. Unless noted, calls come from the whole dose curve; as a rule, active = well fitted curve in the direction sought with a large enough effect; inconclusive = small, poorly fitted or top-dose-only effect, or another doubt; inactive = no such curve, though single readings can be large; an effect the other way counts as inactive or inconclusive. % is set by controls: 0 for no effect and ±100 for the full control effect.

SMILES | Giardia FBPA inh | VACV Venus inh | FMDV antiviral | HCV inh | HCMV antiviral | VACV mCherry inh
Cc1ccc(O)c(NC(=O)c2cc(-c3cccs3)on2)c1 | 3% | -14% | 34% | 0% | ? | ?
COc1ccc(-c2cccc(NS(=O)(=O)c3cc([N+](=O)[O-])ccc3Cl)c2)nn1 | · | -8% | -3% | -10% | -30 | i
CN1C(=O)COCc2cc(-c3ccc(F)c(Cl)c3)ccc21 | · | · | · | · | 52 | ·
COc1ccccc1/C=C/c1nc2ccccc2[nH]1 | · | -29% | · | · | · | -4%
CCN(CC)CCN1CNC(=S)N(c2ccccc2OC)C1 | -6% | -18% | 0% | 20% | -65* | -29%
Fc1ccccc1-n1ncc2c1ncn1nc(-c3ccccc3Cl)nc21 | · | -11% | 39% | · | -2 | -10%
O=C(CCS(=O)(=O)c1ccccc1)Nc1nc(-c2ccc(F)cc2)cs1 | 5% | ? | ? | -10% | 0 | 13µM*
COc1ccc(Cn2c(O)c(C=Nc3ccc(O)cc3)c3ccccc3c2=O)cc1 | -5% | -27% | 0% | ? | ? | -18%
COc1cc(C(O)c2nc(-c3ccc(C)c(C)c3)cs2)ccc1F (stereo not given) | · | -14% | -11% | · | -23 | i
O=C(Nc1ccc(S(=O)(=O)N2CCOCC2)cc1)c1cc(-c2cc(Cl)ccc2O)n[nH]1 | 0% | · | ? | 10µM* | -65* | ·
CCn1c(SCC(=O)N2CCc3ccccc32)nnc1-c1c[nH]c2ccccc12 | -5% | -14% | 32µM* | -8% | ? | ·
COc1cccc(O)c1CN1CCC(Oc2ccc(C(=O)NCc3ccccn3)cc2)CC1 | 11% | 0%[7.34 µM] | -26% | -4% | ? | -5%[7.34 µM]
Nc1nonc1C(=O)NCCNCc1c(OCc2ccccc2F)ccc2ccccc12 | -6% | · | ? | 14µM* | 6 | ·
CCc1nnc2c(Nc3cc(OC)c(Cl)cc3OC)nc3ccccc3n12 | · | 6% | -4% | · | 47 | -5%
Cn1c(O)c(/C=C2\C=c3ccccc3=NC2=O)c(=O)n(C)c1=O | -8% | · | -14% | 14% | 0 | ·
Cc1ccc(/C=C2\SC(=S)N(c3c(C)n(C)n(-c4ccccc4)c3=O)C2=O)cc1 | 13% | -13% | · | -3% | -24 | -23%
CC(C)(C)n1nc2c(c1NC(=O)c1ccc([N+](=O)[O-])cc1)CS(=O)(=O)C2 | 7% | -15% | -8% | 20% | -2 | i
O=C(NCc1ccncc1)c1nc(-c2ccc(C(F)(F)F)cc2)no1 | 1% | 3% | ? | ? | -79* | -28%
COC(=O)c1c(-c2ccccc2)noc1-c1ccccc1 | · | -11%[7.34 µM] | 37% | ? | 15 | i[7.34 µM]
CN(c1ccccc1)S(=O)(=O)c1cccc(C(=O)Nc2cccc(C(=O)NC3CC3)c2)c1 | · | -19% | ? | ? | -19 | 0%
COc1ccccc1N1CC(C(=O)Nc2ccccc2N2CCCC2)CC1=O (stereo not given) | · | -12% | -3% | ? | -21 | ?
O=C(CCS(=O)(=O)c1nc(-c2ccc3c(c2)OCO3)cc(C(F)(F)F)n1)Nc1ccc(F)c(Cl)c1 | · | -17% | ? | · | -100* | -19%
Cc1ccc(OCCNCc2ccccc2)c(C)c1 | ? | -2% | 25% | -18% | -8 | -10%
Cc1ccc(C)c(N2CCN(C(=O)C3CCCN(S(=O)(=O)c4ccc5c(c4)oc(=O)n5C)C3)CC2)c1 (stereo not given) | · | -25% | 16µM* | · | -27 | -27%
COc1ccc(NC(=O)CCc2nc(C3=CCN(Cc4cccc(Cl)c4)CC3)no2)cc1OC | · | -17% | 32µM* | · | -18 | -3%
SMILES | Giardia FBPA inh | VACV Venus inh | FMDV antiviral | HCV inh | HCMV antiviral | VACV mCherry inh
Cc1ccc(C)c(NC(=S)NC(NC(=O)/C=C/c2ccccc2)C(Cl)(Cl)Cl)c1 (stereo not given) | 7% | · | -23% | ? | ? | ·
Oc1ccc(Cl)cc1Cc1cc(Cl)ccc1O | -1% | ? | ? | ? | -89* | ?
NC[C@@H]1O[C@H](C23CC4CC(CC(C4)C2)C3)Cc2c1ccc(O)c2O | ? | ? | 40µM*! | 6% | ? | ?
Cc1nn(-c2ccccc2)c(C)c1C(=O)NCc1ccccc1F | 1% | -4% | 3% | 1% | -1 | 46%
COc1ccc2c(c1)c(CC(=O)Nc1nnc(C3CC3)s1)c(C)n2C(=O)c1ccc(Cl)cc1 | -2% | -10% | 5% | 14% | -76* | ?
Cc1ccc(-n2nnnc2SCC(=O)Nc2ccc(N3CCN(C)CC3)cc2)c(C)c1 | · | · | -21% | -16% | -99* | ·
CCN(CC)C(=O)c1nc[nH]c1C(=O)N1CCc2ccccc2C1 | · | -7% | -14% | 14% | 7 | -11%
Cc1oc(-c2ccc(Cl)cc2)nc1CN1CCC(C(=O)NCCCN2CCCC(C)C2)CC1 (stereo not given) | · | · | -22% | 1.8µM* | -101* | ·
O=C(/C=C/c1ccccc1)N1CCN(Cc2cc(=O)n3nc(-c4ccccc4)sc3n2)CC1 | · | -3% | -13% | · | ? | -21%
COc1ccc(C(=O)N[C@H](C(=O)Nc2nc3ccccc3[nH]2)C(C)C)cc1 | -5% | ? | 14% | 7.1µM* | -86* | ?
COc1ccc(-c2cc(CCCC(=O)NCCc3cc(OC)ccc3OC)no2)cc1 | 15% | -19% | ? | 10µM* | -20 | -29%
O=C(NC1CCCCCC1)c1ccc([N+](=O)[O-])s1 | · | -4% | 16% | ? | ? | ?
Cc1cc(C(=O)C(C)Sc2cccc[n+]2[O-])c(C)n1-c1ccc(Cl)cc1 (stereo not given) | 2% | -19% | -7% | 4.5µM* | -26 | -27%
COc1ccccc1NC(=O)CC1CCCC1 | 3% | 7% | 6% | -3% | 26 | -10%
COc1cc(NC(=O)Cn2ncc3c([nH]c4ccc(C)cc43)c2=O)cc(OC)c1OC | · | -8% | -8% | · | -5 | -8%
O=C1CC[C@@H](C(=O)NCC2Cc3cc(Cl)cc(-c4ccc5[nH]ccc5c4)c3O2)N1 (stereo not given in full) | · | 5% | -15% | · | · | -20%
COc1ccc(/C=C/c2nc(S(=O)(=O)c3ccccc3)c(N(C)C)o2)cc1 | · | · | -16% | 22µM* | -9 | ·
N#Cc1cccc(NC(=O)c2cc(C3CCCCN3C(=O)C3CC3)on2)c1 (stereo not given) | · | -11% | ? | · | -63* | 4%
COc1ccccc1Nc1nc(NCc2ccco2)c2ccccc2n1 | 0% | -17% | ? | ? | -99* | ?
O=C(CSCc1ccc(Cl)cc1)Nc1cc([N+](=O)[O-])ccc1O | 11% | -17% | -10% | 2.2µM* | -36 | ?
Cc1nc(-c2ccc(F)cc2)c(CC(=O)Nc2ccc(C)c(S(=O)(=O)N3CCOCC3)c2)s1 | · | -5% | ? | 7.9µM* | · | i
Clc1ccccc1-c1nc(NCCN2CCOCC2)c2ccccc2n1 | -3% | · | 7% | · | · | ·

Screens from PubChem BioAssay.
